Records with an inconclusive call do not appear. Calls of active or inactive are those of the source. The call rests on the fitted dose curve; in most records, active means well fitted curve in the direction sought with a large enough effect; inconclusive means small, poorly fitted or top-dose-only effect, or another doubt; inactive means no such curve, though single readings can be large; an effect the other way counts as inactive or inconclusive.
Columns and labels:
[1] = target: Glutathione peroxidase 1 (Homo sapiens) (UniProt P07203); test: Primary qHTS Assay for Inhibitors of Recombinant Selenoprotein Glutathione Peroxidase 1 (GPX1) (AID 1845191); further: nearly all actives have a fitted effect of over 65% in size; on activity, negative = inhibition: on the % scale 0 is the no-effect control and ±100 the full control effect
Glutathione peroxidase 1 (Homo sapiens), sequence (P07203 whole entry, looked up): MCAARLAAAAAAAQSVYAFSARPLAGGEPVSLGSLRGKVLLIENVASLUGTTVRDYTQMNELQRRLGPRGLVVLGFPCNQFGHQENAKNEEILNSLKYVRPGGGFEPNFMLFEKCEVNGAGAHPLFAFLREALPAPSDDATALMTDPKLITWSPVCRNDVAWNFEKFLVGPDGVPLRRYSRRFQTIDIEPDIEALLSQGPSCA
Summary of the method: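 10 nM GPX1 + cpd, 30 min RT; start w/ 1 mM GSH, 0.5 mM cumene hydroperoxide, 0.5 mM NADPH, 100 nM GR, 0.01% BSA; buffer 50 mM Tris-HCl pH 7.5, 2 mM EDTA, 150 mM NaCl; Fl 340/450, 0 & 15 min.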

[2] = target: Phospholipid hydroperoxide glutathione peroxidase GPX4 (Homo sapiens) (UniProt P36969); test: Primary qHTS Assay for Inhibitors of Recombinant Selenoprotein Glutathione Peroxidase 4 (GPX4) (AID 1845192); further: nearly all actives have a fitted effect of over 65% in size; on activity change, negative = inhibition: series mostly up to about 50 µM; on the % scale 0 is the no-effect control and ±100 the full control effect
Phospholipid hydroperoxide glutathione peroxidase GPX4 (Homo sapiens), sequence (P36969 whole entry, looked up): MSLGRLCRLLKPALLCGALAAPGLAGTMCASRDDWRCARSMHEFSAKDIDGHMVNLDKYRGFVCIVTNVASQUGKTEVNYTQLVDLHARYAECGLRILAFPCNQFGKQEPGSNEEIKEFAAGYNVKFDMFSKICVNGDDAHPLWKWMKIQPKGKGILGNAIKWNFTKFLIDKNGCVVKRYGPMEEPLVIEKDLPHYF
Summary of the method: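 NADPH consumption, followed by fluorescence at 340/450 nm between 0 and 15 min, reports GPX4 activity via coupled glutathione reductase (100 nM). Enzyme 200 nM was pre-exposed to compound 30 min; 0.5 mM cumene hydroperoxide and 1 mM GSH served as substrates.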

[3] = target: Luciferin 4-monooxygenase (Photinus pyralis) (UniProt P08659); test: Primary firefly luciferase (FLuc) qHTS assay for identification of artifact compounds. (AID 1845220); further: nearly all actives have a fitted effect of over 60% in size;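 on activity change, negative = inhibition: series mostly up to about 54 µM; plate controls were DMSO vehicle for no effect and no enzyme for full effect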
Summary of the method: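 Compounds sat 15 min at room temperature with 10 uM luciferin and 10 uM ATP (pH 7.6 Tris acetate). Firefly luciferase (10 nM final) was then added, and luminescence was read 5 min later. Data normalized to no-enzyme and DMSO controls were Hill-fitted.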

[4] = test system: Nanoluciferase (engineered Oplophorus gracilirostris luciferase); test: Primary Nanoluciferase (NLuc) qHTS assay for identification of artifact compounds. (AID 1845222);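 further: series mostly up to about 54 µM; 0% = DMSO and -100% = no enzyme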
Summary of the method: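 Luminescence from secreted NLuc (filtered, 1:55-diluted S16 cell medium) read 5 min after Nano-Glo substrate; compounds preincubated 15 min, RT. Hill fits of inhibition normalized to DMSO and no-enzyme.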

[5] = Primary redox qHTS assay for identification of artifact compounds. (AID 1845223);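 further: 0% = DMSO and 100% = reference compound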
Summary of the method: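 Amplex Red (25 uM) and HRP (250 mU/mL) in HBSS, with compounds for 15 min, then 250 uM DTT for 30 min, room temperature, dark. Fluorescence 525/598 nm read; normalized to DMSO and 10 uM DA3003; Hill fit.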

CC1(C)CC[C@]2(C(=O)O[C@@H]3O[C@H](CO)[C@@H](O)[C@H](O)[C@H]3O)CC[C@]3(C)C(=CCC4[C@@]5(C)C[C@@H](O)[C@H](O)C(C)(C)C5CC[C@]43C)C2[C@@H]1O (some centres undefined)
inactive: Potency [1] | Potency [2] | Potency [3] | Potency [4] | Potency [5]

C=C1[C@@H]2CC[C@@H]3[C@@](CCC4C(C(=O)O)(C(=O)O)C[C@@H](O[C@@H]5O[C@H](CO)[C@@H](O)[C@H](O)[C@H]5OC(=O)CC(C)C)C[C@]43C)(C2)[C@H]1O (some centres undefined)
inactive: Potency [1] | Potency [2] | Potency [3] | Potency [4]

CC/C=C\[C@H](O)[C@H](O)C1=C(C)C(=O)[C@]2(O1)C(=O)N[C@@](OC)(C(=O)c1ccccc1)[C@@H]2O
inactive: Potency [1] | Potency [2] | Potency [3] | Potency [4] | Potency [5]

CC(=O)CC1CCC(C(C)C(=O)OCC(O)CO)O1 (centres undefined)
inactive: Potency [1] | Potency [2] | Potency [3] | Potency [4]

CC(=O)O[C@@H]1CC(C)=C2[C@H]1[C@H](C)CC[C@H]2/C=C(\C)C(=O)O
inactive: Potency [1] | Potency [2] | Potency [3] | Potency [4]

Cc1ccc(C(=O)N(CCCN)C(c2oc3cc(Cl)ccc3c(=O)c2Cc2ccccc2)C(C)C)cc1 (centres undefined)
inactive: Potency [1] | Potency [2] | Potency [3] | Potency [4]

C=C1C(=O)O[C@@H]2/C=C(\C)C(=O)/C=C/[C@](C)(O)C[C@@H](OC(=O)C(C)C)[C@@H]12
inactive: Potency [1] | Potency [2] | Potency [3] | Potency [4] | Potency [5]

C=C1C(OC(C)=O)CCC2(C)CC3(OC)OC(=O)C(C)=C3CC12 (centres undefined)
inactive: Potency [1] | Potency [2] | Potency [3] | Potency [4]

COc1c2c(c(C)c3c1C(=O)OC3)OC1(C)CC(O)C(C(C)(C)O)C(C)(CCC(=O)O)C1C2 (centres undefined)
inactive: Potency [1] | Potency [2] | Potency [3] | Potency [4]

C/C=C1\[C@H](O[C@@H]2O[C@H](CO)[C@@H](O)[C@H](O)[C@H]2O)OC=C2C(=O)OCCc3ccc(O)c(c3)Oc3ccc(cc3)CCOC(=O)C[C@H]21
inactive: Potency [1] | Potency [2] | Potency [3] | Potency [4]

COc1ccc(/C=C/C(=O)O[C@@H]2[C@@H](O)[C@H](C)O[C@@H](O[C@H]3[C@@H]4C=CO[C@@H](O[C@H]5O[C@@H](CO)[C@H](O)[C@@H](O)[C@@H]5O)[C@@H]4[C@@]4(CO)O[C@@H]34)[C@@H]2OC(C)=O)cc1
inactive: Potency [1] | Potency [2] | Potency [3] | Potency [4]

CC(=O)NC1C(OC(C)(C)C2CCC3(C)C=C(C4CCC5C4(C)CC(O)C4OC(C(C)(C)O)CCC45C)CCC3O2)OC(CO)C(O)C1O (centres undefined)
inactive: Potency [1] | Potency [2] | Potency [3] | Potency [4] | Potency [5]

CC1(C)CC2C=C(C(=O)O)C3COC(=O)C(O)(CO)C23C1 (centres undefined)
inactive: Potency [1] | Potency [2] | Potency [3] | Potency [4]

CC/C=C\CC1C(=O)C=CC1(CCCCCCCC(=O)O)OC(C)=O (centres undefined)
inactive: Potency [1] | Potency [2] | Potency [3] | Potency [4]

CC(O)CCC1C(CO[C@@H]2O[C@H](CO)[C@@H](O)[C@H](O)[C@H]2O)CC(O)CC1(C)C (some centres undefined)
inactive: Potency [1] | Potency [2] | Potency [3] | Potency [4]

COc1ccc(CC2C(=O)NC(C)C(=O)N(C)C3Cc4ccc(cc4)Oc4cc(ccc4OC4OC(CO)C(O)C(O)C4O)CC(C(=O)NC(C)C(=O)NC(C)C(=O)N2C)N(C)C3=O)cc1 (centres undefined)
inactive: Potency [1] | Potency [2] | activity change, negative = inhibition [3] -7.7% [at 11.6 µM] | activity, negative = inhibition [4] -5.37% [at 11.6 µM]

CC(=O)OC/C=C(\C)C(CC1C(C)=C(OC(C)=O)C(=O)C2C(C)(C)C(O)CCC12C)OC(C)=O (centres undefined)
inactive: Potency [1] | Potency [2] | Potency [3] | Potency [4]

CO[C@H]1C[C@@H]2CC[C@@H](C)[C@@](O)(O2)C(=O)C(=O)N2CCCC[C@H]2C(=O)O[C@H]([C@H](C)C[C@H]2CC[C@@H](OP(C)(C)=O)[C@H](OC)C2)CC(=O)[C@H](C)/C=C(\C)[C@@H](O)[C@@H](OC)C(=O)[C@H](C)C[C@H](C)/C=C/C=C/C=C/1C
inactive: Potency [1] | Potency [2] | Potency [3] | Potency [4]

C/C=C/C1=CC2=C(CO1)C(=O)C(C)(O)C(OC(=O)c1c(C)cc(OC)cc1O)C2 (centres undefined)
inactive: Potency [1] | Potency [2] | Potency [3] | Potency [4]

CO[C@H]1/C=C\O[C@@]2(C)Oc3c(C)c(O)c4c(O)c(c5c(nc6cc(C)ccn65)c4c3C2=O)NC(=O)/C(C)=C\C=C/[C@H](C)[C@H](O)[C@@H](C)[C@@H](O)[C@@H](C)[C@H](OC(C)=O)[C@@H]1C
inactive: Potency [1] | Potency [2] | Potency [3] | Potency [4]

C=CCC1=C[C@]2(OC)[C@H](C)[C@@H](c3ccc(O)c(OC)c3)O[C@]2(OC)CC1=O
inactive: Potency [1] | Potency [2] | Potency [3] | Potency [4] | Potency [5]

COC(=O)CC(C)(O)CC(=O)OCc1ccc(O[C@@H]2O[C@H](CO)[C@@H](O)[C@H](O)[C@H]2O)cc1 (some centres undefined)
inactive: Potency [1] | Potency [2] | Potency [3] | Potency [4] | Potency [5]

COc1cc2ncnc(Nc3ccc(O)cc3)c2cc1OC
inactive: Potency [1] | Potency [2] | Potency [3] | Potency [4] | Potency [5]

CC/C=C\CCO[C@@H]1O[C@H](CO[C@@H]2OC[C@H](O)[C@H](O)[C@H]2O)[C@@H](O)[C@H](O)[C@H]1O
inactive: Potency [1] | Potency [2] | Potency [3] | Potency [4] | Potency [5]

CC(C)O[C@@H]1O[C@H](CO)[C@@H](O)[C@H](O)[C@H]1O
inactive: Potency [1] | Potency [2] | Potency [3] | Potency [4] | Potency [5]

OC[C@H]1O[C@@H](Oc2cc(O)c3c(c2)O[C@@H](c2ccc(O)cc2)[C@H](O)C3)[C@H](O)[C@@H](O)[C@@H]1O
inactive: Potency [1] | Potency [2] | Potency [3] | Potency [4] | Potency [5]

C/C(=C\CCC(C)CCO)C(=O)OC1(C)CCC2C(C(=O)O)=COC(OC3OC(CO)C(O)C(O)C3O)C21 (centres undefined)
inactive: Potency [1] | Potency [2] | Potency [3] | Potency [4] | Potency [5]

CC(C)(O)/C=C/C1=CC(=O)[C@@](C)(O)C[C@H]1O
inactive: Potency [1] | Potency [2] | Potency [3] | Potency [4] | Potency [5]
